Drawing on PubChem BioAssay AID2284183 (EPA ToxCast), this text covers AC50 for 1 compound.

Activity calls are given as the source filed them. How the source made its calls: active means hit-call score of the fitted dose curve at least 0.9, where 1 is the maximum; inactive means score below 0.9.

The AC50 is the concentration at which the activity in the assay is half-maximal.

Chain of human Tachykinin Receptor NK2 Agonism, TACR2 (gene 6865) (P21452 whole entry, looked up): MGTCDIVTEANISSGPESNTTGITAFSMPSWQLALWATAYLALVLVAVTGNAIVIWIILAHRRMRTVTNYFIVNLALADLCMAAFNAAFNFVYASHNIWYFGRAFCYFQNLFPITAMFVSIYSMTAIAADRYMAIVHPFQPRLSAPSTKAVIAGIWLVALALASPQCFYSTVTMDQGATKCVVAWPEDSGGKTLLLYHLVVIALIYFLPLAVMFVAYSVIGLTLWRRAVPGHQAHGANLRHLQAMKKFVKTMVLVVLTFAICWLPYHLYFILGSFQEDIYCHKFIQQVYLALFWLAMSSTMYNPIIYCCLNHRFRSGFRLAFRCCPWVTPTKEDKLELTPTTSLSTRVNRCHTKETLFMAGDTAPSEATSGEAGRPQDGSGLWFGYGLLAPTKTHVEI

This assay has as its target human Tachykinin Receptor NK2 Agonism, TACR2 (gene 6865) (UniProt P21452). In words: ERF_TW_GPCR_hTACR2: Eurofins (ERF) G Protein-Coupled Receptor (GPCR) Radioligand Binding LeadHunter Assay for human Tachykinin Receptor NK2 Agonism. The procedure:
ERF_TW_GPCR_hTACR2 is a biochemical, single-readout assay that uses extracted gene-proteins in a cell-free assay. Measurements were taken 1.5 hour after chemical dosing in a 96-well plate. See NK2 Human Tachykinin GPCR Binding (Antagonist Radioligand) Assay, Panlabs.ERF_TW_GPCR_hTACR2 is an assay component calculated from the ERF_TW_GPCR_hTACR2 assay. It is designed to measure radioligand binding using a type of binding reporter as detected by scintillation counting with radiometry technology.Data from the assay component ERF_TW_GPCR_hTACR2 was analyzed at the assay endpoint, ERF_TW_GPCR_hTACR2, in the positive analysis fitting direction relative to DMSO as the negative control and baseline of activity. Using a type of binding reporter, loss-of-signal activity can be used to understand changes in radioligand binding as they relate to gene TACR2. To generalize the intended target to other relatable targets, this assay endpoint is annotated to the gpcr intended target family, where the subfamily is tachykinin.
Human recombinant neurokinin NK2 receptor expressed in CHO-hNK2 cells are used to prepare membranes in modified HEPES buffer pH 7.4. A 5 ug aliquot of membrane is incubated with 0.02 nM [125I]-Neurokinin A for 120 minutes at 25C. […] Membranes are filtered and washed, the filters are then counted to determine [125I]-Neurokinin A specifically bound. […]
Take `O=C(/C=C/c1ccc(O)cc1)CC(=O)/C=C/c1ccc(O)cc1`: the AC50 was 1080 nM (active).
